Screening data (PubChem BioAssay)
This excerpt belongs to a sample that is enriched for hits.
Methyltransferases: Primary Screen for Target Class Profiling of Small Molecule Inhibitors of Methyltransferases; calls only at 40 µM; purified enzyme, MTase-Glo SAH luminescence; active compounds read low; actives 3.9% (n = 25,000); call rule not given here
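Each enzyme was reacted with SAM and its substrate, with compounds tested once at 40 uM; SAH formed was read by MTase-Glo luminescence.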
MTase-Glo counter: counter-screen for methyltransferase inhibitors: coupling enzymes without methyltransferase; shares compounds with Methyltransferases; MTase-Glo coupled enzymes, SAH conversion luminescence, no MTase; Potency, µM (highest dose often 57.3 µM), for inactives: at the top dose activity change, negative = inhibition, actives largely listed as inhibitors; actives 6% (n = 180); AID 1745851; active means well fitted inhibition curve with a large enough effect; inconclusive means small, poorly fitted or top-dose-only effect; further: potency means the concentration at half of the fitted maximal effect
An asterisk follows results filed as active; i = inactive; ? = inconclusive; + = active, no number; [ ] = dose if it differs, or a comment. On the % scale 0 is the no-effect control and ±100 the full control effect.

SMILES	Methyltransferases	others
CC(C)CNC(=O)c1ccc2c(=O)n(C(C)C)c3nn(CC(=O)Nc4ccc(F)cc4)c(=O)n3c2c1	i
COc1cccc(CN2C(=O)CSc3c(c4ccccc4n3C)C2C(=O)NCCC(C)C)c1 (stereo unspecified)	i
CN1C(=O)c2cc(C(=O)NCc3cccc(F)c3)nn2CC1(C)C(=O)NC1CCCCC1 (stereo unspecified)	i
CN1C(=O)c2cc(C(=O)NCCCN3CCc4ccccc4C3)nn2CC1(C)C(=O)NCc1ccccc1 (stereo unspecified)	i
CCOc1ccccc1CN1C(=O)c2nc3ccccc3n2CC1(C)C(=O)NCc1ccccc1 (stereo unspecified)	i
NS(=O)(=O)c1ccc(-n2nc(C(F)(F)F)cc2-c2ccc(Cl)cc2)cc1	i
COc1ccc(N2C(=O)c3cc4ccc(OC)cc4n3CC2(C)C(=O)NC2CCCC2)c(OC)c1 (stereo unspecified)	i
COc1ccc(CN2C(=O)c3cc4ccc(OC)cc4n3CC2(C)C(=O)NC2CCCCC2)cc1 (stereo unspecified)	i
O=[S+]1([O-])NC2(CCCN(Cc3c(F)cccc3Cl)C2)COc2ccccc21 (stereo unspecified)	+	MTase-Glo counter=-7%
CC(C)CNC(=O)c1ccc2c(=O)n(Cc3ccccc3)c3nn(Cc4cccc(Cl)c4)c(=O)n3c2c1	i
CCCn1c(=O)c2ccc(C(=O)NCC(C)C)cc2n2c(=O)n(CC(=O)N(C)c3ccc(F)cc3)nc12	i
O=C(c1ccc(Cl)cc1)N1CC2(CCN(CC3CC3)CC2)Cc2ccccc21	+	MTase-Glo counter=-1%
CCCCCCCC/C=C\CCCCCCCC(=O)NCCc1ccc(O)c(O)c1	i
CN1C(=O)c2cc(C(=O)NCc3ccccc3F)nn2CC1(C)C(=O)NC1CCCC1 (stereo unspecified)	i
Cn1cc(CN2CCCC(COc3ccccc3C(=O)N3CCCCC3)C2)c2ccccc21 (stereo unspecified)	+	MTase-Glo counter=-2%
CC(C)NC(=O)c1ccc2c(=O)n(Cc3ccccc3)c3nn(CC(=O)NC4CCCC4)c(=O)n3c2c1	i
O=C(O)CNC(=O)CNC(=O)CNC(=O)CSC(=O)c1ccccc1	i
Cc1cc(-c2cc3c(cn2)N(C)CCN(C)C3)ccn1	+	MTase-Glo counter=-4%[114 µM]
c1ccc(Nc2cc3c(cn2)NCCN(Cc2ccccn2)C3)cc1	i
COC(=O)c1cc2n(n1)CC(C)(C(=O)NC1CCC(C)CC1)N(c1ccc(C(C)C)cc1)C2=O (stereo unspecified)	i
CC(C)NC(=O)c1ccc2c(=O)n(C(C)C)c3nn(CC(=O)Nc4ccc(Cl)cc4)c(=O)n3c2c1	i
COCc1cc(NCCCNc2cccnc2)ncn1	+	MTase-Glo counter=-7%
Cc1cc(C)cc(N2C(=O)c3cc(C(C)(C)C)nn3CC2(C)C(=O)NC2CCCCC2)c1 (stereo unspecified)	i
Cn1c(=O)n(C)c2cc(S(=O)(=O)Nc3ccc(Cl)cc3)ccc21	i
COc1ccc(-c2cc3n(n2)CC(C)(C(=O)NCc2ccccc2)N(c2ccc(C)c(C)c2)C3=O)cc1 (stereo unspecified)	i
SMILES	Methyltransferases	others
O=C(CNC(=O)c1cccc(C(F)(F)F)c1)N[C@@H]1CCN(Cc2ccc(Cl)cc2)C1	i
CC(C)c1nccn1CCCNC(=O)c1ccc(-c2cccc(F)c2)nc1	+	MTase-Glo counter=2%
O=C(CCc1nnc2n(CCc3ccccc3)c(=O)c3ccccc3n12)NCCc1ccc(Cl)cc1	i
O=C(NCCc1ccccc1)c1ccc2c(=O)[nH]c3c(C(=O)NCC4CCCO4)sc(=S)n3c2c1 (stereo unspecified)	+
COc1ccc2c(OCc3nnc4ccc(-c5ccccc5)nn34)ccnc2c1	i
CC1=CCC[C@@H]2[C@](CCc3ccoc3)(C(=O)O)[C@H](C)CC[C@@]12C	i
COc1ccc(N2CCN(C(CNS(=O)(=O)c3ccccc3)c3ccco3)CC2)cc1 (stereo unspecified)	i
Cn1c(=O)n(C)c2cc(S(=O)(=O)Nc3ccc(F)c(F)c3)ccc21	i
Cc1cccc(CN2CCCn3nc(C(=O)NC(C)Cc4ccco4)cc3C2=O)c1 (stereo unspecified)	i
COC(=O)c1ncn2c1C(=O)N(c1ccc(C(C)C)cc1)C(C)(C(=O)NC1CCCCCC1)C2 (stereo unspecified)	i
CCCn1c(=O)c2ccccc2n2c(SCC(=O)Nc3ccc(C)cc3Cl)nnc12	i
CCc1cc2c(cc3n2CC(C)(C(=O)NC2CCCCCC2)N(Cc2ccc(C)cc2)C3=O)s1 (stereo unspecified)	i
COc1ccc(Cn2c(=O)c3ccccc3n3c(-c4ccc(O)cc4)nnc23)cc1	i
CN(C)S(=O)(=O)c1ccc2c(c1)/C(=C/c1cc3c([nH]1)CCCC3)C(=O)N2	i
CN1CCC(N2CC[C@H](c3nc4ccc(C(F)(F)F)cc4[nH]3)C2)CC1	+	MTase-Glo counter=2%[85.7 µM]
